Compound activity from PubChem.
Shown are actives, neighbours in structure and some others; about 2.5% of the full set was active somewhere.
ASK1 primary: inhibitors of human ASK1 kinase | Q99683 | AlphaScreen MKK6 phosphorylation by ASK1, luminescence | inhibition, % at 7.44 µM | AID 1159602 | 22,000 compounds, 0.99% hits; in the data active = inhibition above about 35%
Target sequence (Q99683 whole entry, looked up): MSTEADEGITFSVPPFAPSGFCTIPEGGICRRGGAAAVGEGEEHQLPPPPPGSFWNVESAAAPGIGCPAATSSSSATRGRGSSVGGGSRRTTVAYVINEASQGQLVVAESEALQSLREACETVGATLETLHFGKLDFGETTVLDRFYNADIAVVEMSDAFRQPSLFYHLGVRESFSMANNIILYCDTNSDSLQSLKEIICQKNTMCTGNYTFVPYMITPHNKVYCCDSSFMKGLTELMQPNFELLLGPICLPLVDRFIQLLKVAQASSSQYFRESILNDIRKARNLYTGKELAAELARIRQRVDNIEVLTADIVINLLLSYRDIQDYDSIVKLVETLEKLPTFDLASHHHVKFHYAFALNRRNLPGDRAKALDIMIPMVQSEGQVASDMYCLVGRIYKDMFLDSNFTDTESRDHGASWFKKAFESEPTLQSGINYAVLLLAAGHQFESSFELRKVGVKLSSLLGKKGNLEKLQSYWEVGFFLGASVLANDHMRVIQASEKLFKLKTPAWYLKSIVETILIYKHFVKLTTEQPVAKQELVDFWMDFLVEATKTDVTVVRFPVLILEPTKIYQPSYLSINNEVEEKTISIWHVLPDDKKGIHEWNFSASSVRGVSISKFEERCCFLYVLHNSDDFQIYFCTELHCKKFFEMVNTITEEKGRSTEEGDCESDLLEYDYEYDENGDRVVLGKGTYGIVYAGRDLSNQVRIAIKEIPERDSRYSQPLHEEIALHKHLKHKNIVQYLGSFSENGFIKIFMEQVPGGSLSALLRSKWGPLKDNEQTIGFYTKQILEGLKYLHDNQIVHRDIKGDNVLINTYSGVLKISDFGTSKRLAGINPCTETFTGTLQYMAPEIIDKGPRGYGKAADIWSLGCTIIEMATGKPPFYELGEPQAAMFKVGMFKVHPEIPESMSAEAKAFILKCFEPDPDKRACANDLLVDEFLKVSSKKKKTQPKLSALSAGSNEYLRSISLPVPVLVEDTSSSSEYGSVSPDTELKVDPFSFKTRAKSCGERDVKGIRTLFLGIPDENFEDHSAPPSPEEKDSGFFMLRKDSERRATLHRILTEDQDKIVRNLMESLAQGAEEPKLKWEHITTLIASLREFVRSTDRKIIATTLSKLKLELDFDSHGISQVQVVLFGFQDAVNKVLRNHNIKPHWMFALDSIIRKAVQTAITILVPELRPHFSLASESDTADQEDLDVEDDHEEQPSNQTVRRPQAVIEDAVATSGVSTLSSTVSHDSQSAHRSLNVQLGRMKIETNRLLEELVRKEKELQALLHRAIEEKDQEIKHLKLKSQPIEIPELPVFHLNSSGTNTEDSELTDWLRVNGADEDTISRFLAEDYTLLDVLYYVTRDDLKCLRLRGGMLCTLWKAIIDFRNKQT
ULK1 inh: inhibitors of human ULK1 kinase; O75385; AlphaScreen Atg13 phosphorylation by ULK1, luminescence; AID 1259251; inhibition, % at 5.96 µM; 30,000 compounds, 1.9% hits; in the data active = inhibition above about 43%
AlphaScreen intf: interferes with AlphaScreen TruHits signal in ASK1 counter-screen; AID 1159604; IC50, µM; 220 compounds, 20% hits; AlphaScreen TruHits beads, signal interference counterscreen; shares compounds with ASK1 primary;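 active = IC50 of 10 µM or lower in the counterscreen; inactive = IC50 above 10 µM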;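 also: loss of AlphaScreen light from TruHits beads alone with no ASK1 enzyme present; potency of signal reduction so a low IC50 flags an assay artifact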
Large screens that a line does not name were inactive (follow-up assays come after a bar, where shown).

Cc1ccccc1OCc1nc2ccc(-c3ccnc(N)n3)cc2[nH]1	ULK1 inh 43
COc1cc(N2CCOCC2)ccc1Nc1cc(Nc2ccccc2C(N)=O)c(C)cn1	none
CC(C)n1c(Nc2ccc(N3CCOCC3)cc2)nc2c(Nc3ccccc3)ncnc21	none
Fc1cc(N2CCOCC2)ccc1Nc1nccc(-c2cncc(N3CCOCC3)c2)n1	none
O=C(Nc1ccc(N2CCOCC2)cc1)c1cnc(N2CCN(c3ccccn3)CC2)s1	none
CN(c1ncccc1CNc1nc(Nc2ccc3c(c2)CC(=O)N3)ncc1C(F)(F)F)S(C)(=O)=O	ULK1 inh 78
NC(=O)c1nccnc1Nc1ccnc(Nc2ccc(N3CCOCC3)cc2)c1	none
O=C(Nc1ccc(Nc2nccc(-c3ccc4nc(C5CC5)[nH]c(=O)c4c3)n2)cc1)N1CCCC1	ULK1 inh 58.8
COc1ccc(-c2cncc3ccc(C(=O)NCc4ccccc4)nc23)cc1	none (no result: ASK1 primary)
CCN1CCN(c2cc(C#N)cc(-c3ccnc(Nc4ccc(N5CCOCC5)cc4)n3)c2)CC1	ULK1 inh 53
NC(=O)c1ccccc1Nc1nc(Nc2ccc(N3CCOCC3)cc2F)ncc1Cl	ULK1 inh 83
Cc1cnc(Nc2cccc(N3CCOCC3)c2)cc1Nc1ccccc1C(N)=O	ULK1 inh 82
O=C(Nc1ccc2[nH]ncc2c1)[C@H]1CCCN1	ULK1 inh 45
OCC1CCCN1c1nc(Nc2ccc(N3CCOCC3)cc2)c2ncn(-c3ccsc3)c2n1 (stereo not given)	none
c1cnc(Nc2nc(NCCN3CCOCC3)c3ncn(-c4ccsc4)c3n2)nc1	none
CC(C)n1cnc2c(Nc3ccccc3)nc(Nc3ccccc3)nc21	none
Cc1[nH]ncc1-c1ccc(NC(=O)C2COc3ccc(F)cc3C2)c(N(C)CCN(C)C)c1 (stereo not given)	none
CCN(CC)c1nc(NC2CCN(Cc3ccccc3)CC2)nc(N2CCc3ccccc3C2)n1	none
COc1cc(Nc2nccc(NCCCN3CCCC3=O)n2)cc(OC)c1OC	ULK1 inh 52.0
C=CCN(CC=C)C(=O)c1cccc(C(=O)N(CC=C)CC=C)c1	none (no result: ASK1 primary)
Cn1cnc(-c2ccccc2Nc2nc(Nc3ccc(N4CCOCC4)cc3)ncc2Cl)n1	none
Cn1ncnc1-c1ccccc1Nc1nc(Nc2ccc(N3CCOCC3)cc2)ncc1Cl	ULK1 inh 78
O=C(Nc1cccc(Nc2nccc(-c3ccc4nc(C5CC5)[nH]c(=O)c4c3)n2)c1)N1CCCC1	ULK1 inh 50.6
O=C1CCCN1CCCNc1nc(Nc2ccc(N3CCOCC3)cc2)nc2nc[nH]c12	ULK1 inh 53.8
c1cc(N2CCOCC2)ccc1Nc1nc(N2CCOCC2)nc2c1ncn2C1CCCCC1	none
COc1cc(-c2cn[nH]c2)cc2c(=O)[nH]c(C3COc4ccc(C)cc4C3)nc12 (stereo not given)	ASK1 primary 39.8 | AlphaScreen intf inactive
Cc1cc(-c2ncn(-c3ccc(Nc4nccc(-c5cc(C#N)cc(N6CCOCC6)c5)n4)cc3)n2)ccn1	none
O=C(NCc1cccnc1)c1cnc(-c2ccc(N3CCOCC3)nc2)s1	none
COc1cc(Nc2cc(C)nc(Nc3cc(OC)c(OC)c(OC)c3)n2)cc(OC)c1OC	none
COc1cc(N2CCOCC2)ccc1Nc1cc(Nc2cccnc2)c(C(F)(F)F)cn1	none
CC(=O)c1cccc(-c2nc(NCc3ccccc3)c3ncn(Cc4ccc(C(F)(F)F)cc4)c3n2)c1	ASK1 primary 46.2 | AlphaScreen intf inactive
COc1nc(N/N=C/c2cccc3ccccc23)nc(N2CCOCC2)n1	none (no result: ASK1 primary)
CC(C)n1cnc2c(Nc3ccc(Oc4ccccc4)cc3)nc(Nc3cccnc3)nc21	none
CN(C)CCOC(c1ccccc1)c1ccc(Br)cc1 (stereo not given)	none (no result: ASK1 primary)
COc1ccc(CCNc2nc(Cl)nc3c2ncn3C2CCCCC2)cc1	none
Cc1ncn(-c2ccc(Nc3ncc(Br)c(-c4cnn(C)c4)n3)cc2)n1	ULK1 inh 85
c1ccc(CNc2nc(Nc3ccc(N4CCOCC4)cc3)nc3c2ncn3C2CCCCC2)cc1	none
CNC(=O)c1ccccc1Nc1cc(NC(=O)Cc2ccsc2)ncc1C(F)(F)F	ULK1 inh 52
Nc1nccc(-c2ccc3nc(CCOc4ccc(CC(=O)NC5CC5)cc4)[nH]c3c2)n1	none
O=C(Nc1ccc(N2CCOCC2)cc1)c1cncc(-c2ccc(C(=O)NC3CC3)cc2)c1	none
COc1cc(NC(=O)c2cnc(-c3ccc(C(=O)N4CCN(C)CC4)cc3)s2)cc(OC)c1OC	none
O=C(Nc1nc2ccc(-c3cn[nH]c3)cc2s1)C1CNCC1c1ccccc1 (stereo not given)	none
Oc1ccc(CCNc2nc(N3CCC(N4CCOCC4)CC3)nc3c2ncn3C2CCCCC2)cc1	none
CC(=O)Nc1ccc(Nc2nc(Nc3ccc(N4CCOCC4)cc3)nc3c2ncn3C2CCCCC2)cc1	ULK1 inh 48
CCOc1ccc(-c2cc(=O)c3cc(NC(=O)c4ccc(OC)c(OC)c4)ccc3o2)cc1	none (no result: ASK1 primary)
Cc1[nH]ncc1-c1ccc2nc(NC(=O)C3COc4ccc(F)cc4C3)sc2c1 (stereo not given)	ASK1 primary 38.7 | AlphaScreen intf inactive
